Among the data in ChEMBL document CHEMBL3988442, “University of Dundee, Small-Polar-MMV Screening Library” (2021) are Percent Effect values, retold here.

Structures are written as SMILES.

Holding throughout (format): functional
Common to all, as to set-up: scale not given: direction of the effect not stated beside the values
What all share (conditions): 30 µM

For test [1], the target named is T1, Aspartate--tRNA(Asp/Asn) ligase (Mycobacterium tuberculosis (strain ATCC 25618 / H37Rv)) (UniProt P9WFW3). Further: in the data most compounds retested in dose-response had high values.
T1 sequence (whole entry): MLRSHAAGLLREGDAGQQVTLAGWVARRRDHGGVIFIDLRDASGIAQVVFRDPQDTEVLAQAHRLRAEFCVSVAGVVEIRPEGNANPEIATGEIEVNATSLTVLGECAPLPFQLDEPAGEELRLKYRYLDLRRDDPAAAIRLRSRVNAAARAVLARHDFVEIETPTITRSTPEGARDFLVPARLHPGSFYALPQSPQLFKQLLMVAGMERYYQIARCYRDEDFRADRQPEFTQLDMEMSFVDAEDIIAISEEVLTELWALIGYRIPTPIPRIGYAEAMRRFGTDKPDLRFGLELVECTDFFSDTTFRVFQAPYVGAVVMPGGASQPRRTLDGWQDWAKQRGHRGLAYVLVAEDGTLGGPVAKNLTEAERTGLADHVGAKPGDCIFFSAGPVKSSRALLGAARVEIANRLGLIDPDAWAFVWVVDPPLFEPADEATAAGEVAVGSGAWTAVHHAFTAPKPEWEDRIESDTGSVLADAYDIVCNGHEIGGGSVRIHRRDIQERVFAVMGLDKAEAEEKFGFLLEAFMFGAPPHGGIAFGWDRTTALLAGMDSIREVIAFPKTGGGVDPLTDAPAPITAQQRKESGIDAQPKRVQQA
Kind of test: Assay for Asp RNA synthetase-1 from Mycobacterium tuberculosis.

The target of test [2] is Shiga toxin 2 (Escherichia coli O157:H7) (UniProt P09385+P09386). Kind of test: E. coli 0.157:H7 Shiga Toxin SOP - stx2 screening assay.
For test [3], the target named is AMP-activated protein kinase, AMPK (Homo sapiens) (UniProt P54646+O43741+P54619+Q9UGJ0+Q9Y478+Q13131+Q9UGI9). In words: AMP-dependent Kinase enzyme assay. An in vitro enzyme assay that detects ADP turnover that is directly proportional to AMPK activity. This uses naive AMPK that is activated during the assay with MK-8722.

As to `O=c1[nH]c2c(c(=O)n1C1CCCCC1)CCC2Nc1ccccc1Cl` (stereo not given), the values for the Percent Effect in test [1] and in test [2] were 4.33% and -5.14%, respectively.

For the molecule `CC(NC(=O)NCCCN(C)S(C)(=O)=O)c1ccncc1` (stereo not given), the figures for the Percent Effect in test [1] and in test [2] were -2.98% and -9.54%, respectively.

Turning to `COCCOCC(=O)Nc1ccc(C)cc1F`, the Percent Effect in test [1] was -1.8%; in test [2] it was 2.25%.

Take `CO[C@@H]1CC[C@@H](N(C)C(=O)COc2ccc(F)cc2)[C@H]1O`: the values for the Percent Effect in test [1] and in test [2] were 3.81% and 28.3%, respectively.

Take `Cc1cccnc1C(=O)N1CCCCC1c1[nH]ncc1S(C)(=O)=O` (stereo not given): the Percent Effect in test [1] came out at 5.01%; in test [2], 6.84%.

`CCCS(=O)(=O)N1CCN(c2cc(-n3nc(C)cc3C)nc(C)n2)CC1`: the Percent Effect in test [1] was -3.15%; in test [2], -4.71%.

With `CSc1ccccc1C(=O)C1CCCN(Cc2cc(C(C)C)[nH]n2)C1` (stereo not given), the Percent Effect in test [3] came out at 6.61%.

For the molecule `Cc1ccc(CNCc2ccc(-n3nc(C)cc3C)nc2)cc1`, the Percent Effect in test [1] came out at 1.23%; in test [2], 22.8%.

As for `COc1c(C2CCCN2CC(=O)Nc2nc(C)cs2)c(C)nn1C` (stereo not given), the Percent Effect in test [1] is -3%; in test [2], -14.6%.

`O=C(C1CCOCC1)N1C[C@H]2CC[C@@H]1CN(Cc1ccncc1)C2`: in test [3], the Percent Effect is 0.59%.

Turning to `O=C(Cc1ccccn1)N1C[C@@H]2CC[C@H](C1)N(Cc1ccccc1)C2=O`, the Percent Effect was -1.24% in test [1] and -4.09% in test [2].
